These results are taken from PMC4336329 (PLoS ONE, 2015).

Out of some 310,000 compounds screened, about 2,200 (0.71%) showed an effect of 50% or more. The effect is printed as a negative number. Only a selection was taken, and strong results are over-represented in it overall.

human ether-à-go-go-related gene (hERG) potassium channel, sequence (Q12809 whole entry, looked up): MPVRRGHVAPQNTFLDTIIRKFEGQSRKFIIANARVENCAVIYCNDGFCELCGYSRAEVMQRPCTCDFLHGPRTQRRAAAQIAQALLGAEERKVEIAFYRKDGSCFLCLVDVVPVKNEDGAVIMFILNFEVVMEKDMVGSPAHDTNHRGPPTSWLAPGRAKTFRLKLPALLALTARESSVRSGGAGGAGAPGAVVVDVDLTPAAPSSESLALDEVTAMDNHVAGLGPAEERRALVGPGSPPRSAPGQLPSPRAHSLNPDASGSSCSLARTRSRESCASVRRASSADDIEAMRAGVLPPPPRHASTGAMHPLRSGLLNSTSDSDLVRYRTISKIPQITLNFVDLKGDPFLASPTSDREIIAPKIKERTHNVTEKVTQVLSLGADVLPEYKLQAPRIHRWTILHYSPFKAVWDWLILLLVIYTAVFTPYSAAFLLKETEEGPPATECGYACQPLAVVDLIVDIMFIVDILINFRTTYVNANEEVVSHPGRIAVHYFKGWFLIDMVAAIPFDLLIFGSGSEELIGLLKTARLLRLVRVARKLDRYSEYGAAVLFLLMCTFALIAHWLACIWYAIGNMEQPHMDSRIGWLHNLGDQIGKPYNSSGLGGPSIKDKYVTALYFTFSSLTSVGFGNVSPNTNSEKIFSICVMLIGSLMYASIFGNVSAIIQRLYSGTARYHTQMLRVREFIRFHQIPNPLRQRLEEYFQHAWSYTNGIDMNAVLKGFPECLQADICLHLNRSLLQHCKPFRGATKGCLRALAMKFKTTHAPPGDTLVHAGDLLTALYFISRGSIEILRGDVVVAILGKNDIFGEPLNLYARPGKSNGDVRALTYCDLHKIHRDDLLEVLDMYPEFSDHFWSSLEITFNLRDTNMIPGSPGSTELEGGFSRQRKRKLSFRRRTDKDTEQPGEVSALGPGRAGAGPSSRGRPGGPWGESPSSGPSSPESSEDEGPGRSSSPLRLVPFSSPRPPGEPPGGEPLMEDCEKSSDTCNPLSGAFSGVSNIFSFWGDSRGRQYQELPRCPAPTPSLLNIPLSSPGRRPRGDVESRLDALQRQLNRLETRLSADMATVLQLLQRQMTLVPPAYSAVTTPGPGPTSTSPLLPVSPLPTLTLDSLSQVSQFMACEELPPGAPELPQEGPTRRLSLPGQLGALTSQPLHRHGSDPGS

The experiment has as its target human ether-à-go-go-related gene (hERG) potassium channel (human, UniProt Q12809). The experiment can be described thus: primary screen, population patch clamp on CHO cells stably expressing hERG; higher = less effect of the substance.
For `CC(C)(Oc1ccc(Cl)cc1)C(=O)N1CCN(c2ccccn2)CC1`, the “hERG current change (%, negative = inhibition) at 1uM” value was found to be -1.81%.

`O=C(COC(=O)CCS(=O)(=O)c1ccccc1)Nc1ccccc1`: the “hERG current change (%, negative = inhibition) at 1uM” value came to 0.18%.

Regarding `Cc1cccn2c(=O)c3cc(C(=O)NCCc4ccccc4)c(=N)n(Cc4ccco4)c3nc12`, the “hERG current change (%, negative = inhibition) at 1uM” value stood at -35.5%.

As to `Cc1ccc(S(=O)(=O)NC(=O)NCc2ccc(Cl)cc2)cc1`, the “hERG current change (%, negative = inhibition) at 1uM” value is on record as 10.1%.

Take `COc1ccccc1Nc1nc(N)nc(CN2CC(C)CC(C)C2)n1` (centres unmarked): the “hERG current change (%, negative = inhibition) at 1uM” value is reported as -70.8%.

As to `O=C(Cn1c(C(=O)N2CCN(C3CCCC3)CC2)cc2sccc21)c1ccccc1`, the “hERG current change (%, negative = inhibition) at 1uM” value was -51%.

As for `Cc1cccc(OCC(=O)Nc2ccc3c(c2)nc(CCN2CCN(C)CC2)n3C)c1`, the “hERG current change (%, negative = inhibition) at 1uM” value is -6.31%.

For `COc1ccc(/C=C/CN2CCN(CC(C)C)C(CCO)C2)cc1` (centres unmarked), the “hERG current change (%, negative = inhibition) at 1uM” value is listed as -0.433%.

Regarding `CC(=O)Nc1ccc(S(=O)(=O)NCCC(=O)OCC(=O)c2ccccc2)cc1`, the “hERG current change (%, negative = inhibition) at 1uM” value stood at 6.41%.

`O=C(Nc1ccc(F)cc1)N1CCN(CCc2ccccc2)CC1`: the “hERG current change (%, negative = inhibition) at 1uM” value is reported as -9.52%.

On to `CC(=O)c1ccc(N2CCN(C(=O)c3nn(Cc4ccccc4)c(=O)c4ccccc34)CC2)cc1`, for which the “hERG current change (%, negative = inhibition) at 1uM” value is -72.9%.

As for `CCn1nnc2cc(C(=O)Nc3cc(OC)cc(OC)c3)ccc21`, the “hERG current change (%, negative = inhibition) at 1uM” value stood at 19.3%.

On to `CCOC(=O)c1cnc2ccccc2c1NCc1ccco1`, for which the “hERG current change (%, negative = inhibition) at 1uM” value is on record as -14.7%.

On to `CCOC(=O)C1(Cc2ccccc2)CCN(Cc2nccn2CC)CC1`, for which the “hERG current change (%, negative = inhibition) at 1uM” value is 8.81%.

In the case of `C=CCn1c(SCC(=O)Nc2ccc(N3CCOCC3)cc2)nnc1-c1ccco1`, the “hERG current change (%, negative = inhibition) at 1uM” value is 8.51%.

For `C=CCc1ccc(OCC(O)CN2CCN(Cc3ccc(Cl)cc3)CC2)c(OC)c1.Cl` (centres unmarked), the “hERG current change (%, negative = inhibition) at 1uM” value is reported as -55.3%.

Turning to `CC(NC(=O)c1ccc2c(c1)OCCO2)c1ccc(S(N)(=O)=O)cc1` (centres unmarked), the “hERG current change (%, negative = inhibition) at 1uM” value was -3.42%.

`N=c1c2c(-c3ccccc3)c(-c3ccccc3)n(Cc3ccco3)c2ncn1CCN1CCOCC1`: the “hERG current change (%, negative = inhibition) at 1uM” value was -72.3%.

On to `COC(C(=O)Nc1ccc(S(=O)(=O)Nc2ccc(F)cc2)cc1)c1ccccc1` (centres unmarked), for which the “hERG current change (%, negative = inhibition) at 1uM” value turned out to be 7.53%.

With `COc1ccc(CCNC(=O)C(C)n2nc(C)n3c(cc4occc43)c2=O)cc1OC` (centres unmarked), the “hERG current change (%, negative = inhibition) at 1uM” value was 12.2%.

In the case of `COc1ccc(C)cc1NC(=O)COC(=O)C1CCN(C(=O)c2ccc(Cl)cc2)CC1`, the “hERG current change (%, negative = inhibition) at 1uM” value was -57.7%.

Turning to `COc1ccc2c(c1)c(C(=O)C(C)N1CCCCC1)c(C)n2C` (centres unmarked), the “hERG current change (%, negative = inhibition) at 1uM” value amounted to 16.9%.

For `CCN(CC)CCn1c(=N)n(CC(O)COc2ccccc2)c2ccccc21.Cl` (centres unmarked), the “hERG current change (%, negative = inhibition) at 1uM” value is on record as -20.5%.

For the molecule `Cc1cc(C)cc(NC(=O)CCN2CCOCC2)c1`, the “hERG current change (%, negative = inhibition) at 1uM” value is 7.44%.

On to `CCCCCCCNC(=O)C1(CC2CC(c3cccc(Br)c3)=NO2)CCN(C(=O)OC(C)(C)C)CC1` (centres unmarked), for which the “hERG current change (%, negative = inhibition) at 1uM” value worked out at 4.2%.

As to `COc1ccc(CCN(C(=O)c2ccc(F)cc2)C2=CC3CCC(C2)N3C)cc1OC.Cl` (centres unmarked), the “hERG current change (%, negative = inhibition) at 1uM” value amounted to -22.6%.

In the case of `COc1ccc(CN2CCCC(C(=O)c3ccc(Cl)cc3)C2)c(O)c1` (centres unmarked), the “hERG current change (%, negative = inhibition) at 1uM” value stood at -21.3%.

For the molecule `COc1ccccc1C(=O)N/N=C/c1cnc2ccccc2n1`, the “hERG current change (%, negative = inhibition) at 1uM” value is on record as 6.27%.

Turning to `CCOC(=O)c1c(N2CCN(c3ccccc3)CC2)cc(C)nc1C.O=C([O-])C(=O)[O-]`, the “hERG current change (%, negative = inhibition) at 1uM” value is -69%.

Take `CC1(C(=O)N2CCN(c3ccccc3)CC2)CC1(Cl)Cl` (centres unmarked): the “hERG current change (%, negative = inhibition) at 1uM” value is reported as 10.3%.

For the molecule `COc1ccc(N(CC(=O)O)S(=O)(=O)c2cccnc2)cc1`, the “hERG current change (%, negative = inhibition) at 1uM” value was 14.2%.

`O=[N+]([O-])c1ccc(C(O)CN2CCN(Cc3ccccc3)CC2)cc1` (centres unmarked): the “hERG current change (%, negative = inhibition) at 1uM” value was -73%.

With `O=C(CSc1nc(C(F)(F)F)cc(=O)[nH]1)N1CCCCCC1`, the “hERG current change (%, negative = inhibition) at 1uM” value is recorded as 5.27%.

For the molecule `Cl.Fc1ccc(C(OCCN2CCCC2)c2ccc(F)cc2)cc1`, the “hERG current change (%, negative = inhibition) at 1uM” value is -37.9%.

In the case of `CCOc1ccc(N(CC(=O)NCc2cccnc2)S(=O)(=O)c2ccc(F)cc2)cc1`, the “hERG current change (%, negative = inhibition) at 1uM” value is 7.16%.

With `O=C1C=C(c2ccc3ncccc3c2)C[C@@H](c2ccc3c(c2)OCO3)C1`, the “hERG current change (%, negative = inhibition) at 1uM” value came out at 9.3%.

Regarding `O=C(c1ccco1)N1CCN(Cc2nnc(-c3ccccc3)o2)CC1`, the “hERG current change (%, negative = inhibition) at 1uM” value amounted to -6.25%.

As to `O=C(Nc1ccnn1C1CCN(Cc2ccccc2)CC1)C1CCCC1`, the “hERG current change (%, negative = inhibition) at 1uM” value was determined as -15.9%.

On to `O=C(/C(=N\O)n1cncn1)c1ccc(Cl)cc1Cl`, for which the “hERG current change (%, negative = inhibition) at 1uM” value worked out at 15.2%.

For the molecule `Cc1ccc(S(=O)(=O)c2c(C)nn(-c3ccccc3)c2OC(=O)c2ccco2)cc1`, the “hERG current change (%, negative = inhibition) at 1uM” value is 5.81%.

With `CC(C)CC(=O)Nc1nnc(S(=O)(=O)N(C)Cc2ccco2)s1`, the “hERG current change (%, negative = inhibition) at 1uM” value came out at 21%.

Regarding `Nc1nc(SCC(=O)c2cccs2)n[nH]1`, the “hERG current change (%, negative = inhibition) at 1uM” value came to 6.15%.

As for `Cc1ccc(CN2CCN(Cc3cccn3-c3nccs3)CC2CCO)cc1` (centres unmarked), the “hERG current change (%, negative = inhibition) at 1uM” value was -79.7%.

As for `CCOC(=O)C1CCN(Cc2cn[nH]c2-c2ccc(C)cc2)CC1`, the “hERG current change (%, negative = inhibition) at 1uM” value is -23.6%.

In the case of `Cc1ccc(CS(=O)(=O)CCC(=O)NCCC(C)C)cc1`, the “hERG current change (%, negative = inhibition) at 1uM” value is 6.06%.

In the case of `O=C(CCN1CCCCC1)Nc1ccc(Cl)cc1C(=O)c1ccccc1`, the “hERG current change (%, negative = inhibition) at 1uM” value is reported as -42.9%.

For `COc1ccc(Cc2n[nH]c(=S)n2NC(=O)Nc2ccc(Cl)c(Cl)c2)cc1`, the “hERG current change (%, negative = inhibition) at 1uM” value is reported as 10.2%.

`COc1ccc(O)c(CN2CCC(n3nccc3NC(=O)c3ccccc3Cl)CC2)c1`: the “hERG current change (%, negative = inhibition) at 1uM” value was found to be -15.4%.

As for `COc1cccc(CCN2CCC(CNS(=O)(=O)c3cc(-c4cc(C)no4)ccc3C)CC2)c1`, the “hERG current change (%, negative = inhibition) at 1uM” value is reported as -20.1%.

As for `CCCCN(C)CCN1C(=O)C2C(C(=O)Nc3ccc(Cl)cc3)C3C=CC2(O3)C1C(=O)NC1CCCCC1` (centres unmarked), the “hERG current change (%, negative = inhibition) at 1uM” value is -60.5%.

Regarding `C/C(=N\Nc1nc2ccccc2[nH]1)c1ccc(C)o1`, the “hERG current change (%, negative = inhibition) at 1uM” value is listed as 8.2%.

Turning to `O=[N+]([O-])c1cc([N+](=O)[O-])c(Oc2cc(Cl)cc(Cl)c2)cc1NN1CCCCC1`, the “hERG current change (%, negative = inhibition) at 1uM” value was determined as 11.6%.

Turning to `CCc1ccc(CN(C)C(=O)C2CCC(=O)N(Cc3cccc(OC)c3)C2)nc1` (centres unmarked), the “hERG current change (%, negative = inhibition) at 1uM” value is listed as 4.11%.
